Our source for the Potency values is PubChem BioAssay (NCATS).

Results filed as inconclusive are left out. Active and inactive are the calls of the source. Calls follow the shape of the dose curve; as a rule, active = well fitted cell-killing curve with a large enough effect; inconclusive = small, poorly fitted or top-dose-only effect, or effect the other way; inactive = no such curve, though single readings can be large or run the other way.
Potency is read from the fitted curve at half-maximal effect.

The nature of this assay: Quantitative High-Throughput drug screen in 47 multiple myeloma cell lines against the NCATS MIPE library collection: KMS12BM_JCRB cell viability assay (AID 1918971). Also: nearly all actives have a fitted effect of over 35% in size. Particulars: KMS12BM myeloma viability, CellTiter-Glo ATP, 48 h; series mostly up to 45.8 µM. In short, it runs like this: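 Viability readout: CellTiter-Glo luminescence following 5 min room-temperature incubation with reagent. Prior exposure: 48 h, 37C, humidified 5% CO2, 500 cells per well.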
For orientation: Cellular ATP, detected with luciferase, serves as a proxy for viable cell number.
For `CN1CCN(c2ncc(-c3cc(Cl)cc(Cl)c3Cl)c(N)n2)CC1`, the Potency result was “inactive”.

With `C#C[C@]1(O)CC[C@H]2[C@H]3CCc4cc(OC)ccc4[C@H]3CC[C@@]21C`, the Potency is 18.7 µM (active).

Regarding `O=C(O)CCC=CCC[C@@H]1[C@H](N2CCCCC2)[C@@H](O)C[C@@H]1OCc1ccc(-c2ccccc2)cc1`, the Potency result was “inactive”.

With `C#CCN(C)CC1=Cc2ccccc2Oc2ccccc21`, the Potency was 16.6 µM (active).

As to `Nc1ccc(-c2ccc3ncc4ccc(=O)n(-c5cccc(C(F)(F)F)c5)c4c3c2)cn1`, the Potency was 0.0105 µM (active).

For the molecule `C[C@@]1(c2cc(-c3cncnc3)c(F)cc2F)CCSC(N)=N1`, the Potency result was “inactive”.

For the molecule `C[C@@H](O)[C@H]1C(=O)N2C(C(=O)OCOC(=O)C(C)(C)C)=C(SC3CN(C4=NCCS4)C3)[C@H](C)[C@H]12`, the Potency result was “inactive”.

As to `COc1ccc(-c2ccc3ncc4c(c3c2)n(-c2ccc(N3CCNCC3)c(C(F)(F)F)c2)c(=O)n4C)cn1`, the Potency is 0.332 µM (active).

`O[C@@H](COc1cccc2ncccc12)CN1CCN(C2c3ccccc3[C@@H]3[C@H](c4ccccc42)C3(F)F)CC1` (some centres undefined): the Potency was 23.5 µM (active).

For `Nc1ccn([C@@H]2O[C@H](CO)[C@@H](O)[C@H]2O)c(=O)n1`, the Potency entry was “inactive”.

For `O=C(O)Cc1cccc(OCCCN(Cc2cccc(C(F)(F)F)c2Cl)CC(c2ccccc2)c2ccccc2)c1`, the Potency is 3.32 µM (active).

For `CCCCCCOC(=O)N=C(N)c1ccc(NCc2nc3cc(C(=O)N(CCC(=O)OCC)c4ccccn4)ccc3n2C)cc1`, the Potency was 16.6 µM (active).

As to `CCC(=C(CC)c1ccc(O)cc1)c1ccc(O)cc1`, the Potency was 13.2 µM (active).

As for `COC(=O)[C@H](c1ccccc1Cl)N1CCc2sccc2C1`, the Potency entry was “inactive”.

On to `CC(C)C[C@@H](N)[C@H](O)C(=O)N[C@H](C(=O)N[C@H](C(=O)N[C@@H](CC(=O)O)C(=O)O)C(C)C)C(C)C`, for which the Potency entry is “inactive”.

Consider `COc1nccc(-c2c(-c3ccc(F)cc3)ncn2C2CCC(O)CC2)n1` (centres undefined), for which the Potency is 20.9 µM (active).

Take `COc1ccnc(CS(=O)c2nc3ccc(OC(F)F)cc3[nH]2)c1OC` (centres undefined): the Potency entry is “inactive”.

`CC1(COc2ccc3c(c2)ncn3-c2ccc3cccc(N4CCC(N)CC4)c3n2)COC1`: the Potency was 11.8 µM (active).

In the case of `COc1cc(Cl)cn2c(-c3cccc(NC4CNC4)n3)cnc12`, the Potency is 20.9 µM (active).
